Pf growth 96h: Primary qHTS for delayed death inhibitors of the malarial parasite plastid, 96 hour incubation; P. falciparum luciferase reporter growth, 96 h; Potency, µM (top dose mostly 28.7 µM), for inactives: top-dose activity change, negative = inhibition, hits mostly inhibitors; actives 6.9% (n = 320,000); also: potency is read from the fitted curve at half-maximal effect
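P. falciparum expressing integrated firefly luciferase, in erythrocytes at 2% hematocrit, 0.05% parasitemia, incubated with compounds 96 h at 37 C, 5% CO2. Growth inhibition read as loss of luminescence; two-generation exposure targets delayed-death apicoplast inhibitors.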
HCV inh: qHTS Assay for Inhibitors of Hepatitis C Virus (HCV); Huh7.5.1 HCVcc-Cre infection, luciferase reporter, 44 h; Potency, µM (series often up to 41.8 µM), for inactives: top-dose activity change, negative = inhibition, actives largely listed as inhibitors; actives 3.4% (n = 340,000); AID 651820, 2012; also: potency is read from the fitted curve at half-maximal effect
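After 44 h co-culture of compound, cells and HCVcc-Cre (~0.5 moi), substrate is added for 15 min at room temperature and luciferase measured over 15 sec. Cells were seeded at 1,000/well and pre-cultured 4 h.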
Pf growth 48h: Primary qHTS for delayed death inhibitors of the malarial parasite plastid, 48 hour incubation; P. falciparum luciferase growth in erythrocytes, 48 h; Potency, µM (highest dose often 28.7 µM), inactives show at the highest dose activity change, negative = inhibition, usual class: inhibitors; actives 5.9% (n = 310,000); AID 504832, 2011; also: potency is read from the fitted curve at half-maximal effect
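Growth was read as firefly luciferase luminescence after a 48 h, 37 C, 5% CO2 exposure of compounds to reporter-bearing P. falciparum cultures (0.1% parasitemia, 2% hematocrit final) in Albumax-supplemented RPMI 1640.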
HCMV antiviral: qHTS Assay for inhibitors of the human cytomegalovirus (HCMV) | AID 1259415, 2018 | activity change, negative = inhibition, % at 57.5 µM | HFF cells, HCMV-luciferase reporter, 72 h; active compounds read low | actives 4.5% (n = 410,000); in the data active = activity change below about -60%; inconclusive = no clear call, values can overlap the other calls; inactive = above about -39%
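Inhibition of viral replication was scored as loss of reporter luminescence in HFFs infected with HCMV-luciferase (MOI 1 PFU/cell) for 72 h; compounds tested at 2 doses, normalized to buffer and Salinomycin controls.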
An asterisk follows results filed as active; ? = inconclusive; · = not tested or not shown; + = active, no number; [ ] = another dose, or the depositor's remark. Most compounds without a hit are left out; they make up all but 13% or so of the library. Unless noted, calls follow the shape of the dose curve; as a rule, active = well fitted inhibition curve with a large enough effect; inconclusive = small, poorly fitted or top-dose-only effect, or another doubt; inactive = no such curve, though single readings can be large or run the other way. % is scaled to controls: 0 for no effect and ±100 for the full control effect.

SMILES	Pf growth 96h	HCV inh	Pf growth 48h	HCMV antiviral
CC(NCc1ccc(Cl)c(Cl)c1)C(O)c1ccccc1 (stereo unspecified)	·	20%	?	-71*
CCCCc1ccc(NC(=O)c2cc(-c3ccc(C)c(F)c3)on2)cc1	·	·	·	3
CC1CCCC(C)N1C(=O)CSc1nnc(CSc2ncccn2)n1C (stereo unspecified)	10µM*	·	-6%	33
COCCNC(=S)N(Cc1cc2cc(C)ccc2n2nnnc12)C1CCCC1	-13%	-1%	-29%	-35
Cc1ccc2c(c1)C(=O)OC1(O)C3C4C=CC(C4)C3C(=O)N21 (stereo unspecified)	15%	4%	4%	6
CCCCNc1nc2c(-c3cccc(C)c3)nnn2c2ccccc12	·	·	·	3
CCN(CC)c1ccc(NS(=O)(=O)c2cc(-c3onc(C)c3C)ccc2OC)c(C)c1	·	·	·	-36
CN(C)c1ccc(O)c2c1CC1CC3[C@@H](N(C)C)C(=O)C(C(N)=O)=C(O)[C@]3(O)C(=O)C1=C2O (stereo partly specified)	0.33µM*	6%[8.37 µM]	4.7µM*	?
COc1ccc(-n2c(-c3ccc(C)cc3)cc3c2CC(C)(C)CC3=O)cc1Cl	·	·	·	-18
COc1ccccc1CC(=O)Nc1ccc(-c2noc(COc3ccc(Cl)c(C)c3)n2)cc1	-12%	-14%	·	-67*
O=C(CCS(=O)(=O)c1cc(Br)cc2c1N(C(=O)C1CC1)CC2)Nc1ccc(F)cc1	·	·	·	3
O=C(CCNS(=O)(=O)c1ccc2c(c1)CCN2C(=O)C1CC1)Nc1ccc(OC(F)(F)F)cc1	·	·	·	-7
COC(=O)[C@@]1(Cc2ccc(OC)cc2)[C@H]2c3cc(C(=O)N(C)C)n(Cc4ccc(OC(F)(F)F)cc4)c3C[C@H]2CN1C(=O)c1ccccc1	3.3µM*	?	?	·
CN(C)CCNC(=O)c1cccc(-c2cnc3c(NC=O)cc(-c4cc(F)c(F)c(F)c4)cn23)c1	·	·	·	-76*
CC(C)(CO)Nc1nc(Nc2ccccc2)nc(Nc2ccccc2)n1	7.4µM*	10µM*	13µM*	-11
CN(C)[C@H]1C(=O)C(C(=O)NCN2CCCC2)=C(O)[C@]2(O)C(=O)C3=C(O)c4c(O)cccc4[C@@](C)(O)[C@H]3C[C@@H]12	4%[12.8 µM]	·	-6%[12.8 µM]	·
CC1(C)CC(=O)C(C=NCCN2CCN(CC(=O)Nc3ccc(Cl)cc3)CC2)=C(O)C1	20%	13µM*	-6%	-8
C=CCN1C(=O)CN=C1Nc1ccc(F)cc1	?	-6%	10µM*	-34
CSCCCNC(=S)N1CCN(S(=O)(=O)c2cccc(C(F)(F)F)c2)CC1	-93%	-2%	10µM*	14
COc1ccc2cc(CCNC(=O)c3ccc(S(=O)(=O)N4CCOCC4)cc3)c(=O)[nH]c2c1	?	-6%	10µM*	23
O=C(Nc1ccccc1)OC[C@H](CN1CCCCC1)OC(=O)Nc1ccccc1	3%[12.8 µM]	·	-15%[12.8 µM]	·
O=C(CN1C(=O)COc2ccc(S(=O)(=O)N3CCCC3)cc21)N1CCN(c2ccccc2F)CC1	·	·	·	-3
CC(NCc1ccccc1C(F)(F)F)C(O)c1ccccc1 (stereo unspecified)	-1%	5%	8.3µM*	-31
Cc1ccccc1N1CCN(CCCN2C(=O)CC(=C(c3ccccc3)c3ccccc3)C2=O)CC1	2%[5.75 µM]	?	-1%	19
COc1ccc(-n2ncc(C(=O)NCCc3ccsc3)c2C2CCN(C(=O)OC(C)(C)C)CC2)cc1	·	·	·	+
SMILES	Pf growth 96h	HCV inh	Pf growth 48h	HCMV antiviral
Cc1c(C(=O)N(C)c2cccc(Cl)c2)cnn1-c1ccccc1	?	-13%	9.3µM*	35
CCOC(=O)c1ccccc1NC(=O)CSc1nc(=O)[nH]c2c1CCC2	·	·	·	-9
CC(Sc1nnc2c(n1)[nH]c1ccccc12)C(=O)NC1CCCCC1 (stereo unspecified)	-12%	5.6µM*	9.3µM*	-30
O=C(Cc1ccc(F)cc1)N1CCC(CC2CC(c3cccc(Br)c3)=NO2)(C(=O)NCC2CCCCC2)CC1 (stereo unspecified)	1.2µM*	-16%	?	3
Cc1ccc(N(C)S(=O)(=O)c2nnc(NC(=O)C3CCCCC3)s2)cc1	·	·	·	15
[O]=[Bi][O][Bi]=[O]	-14%	·	-15%	·
COc1ccccc1/C=C/C=N/NC(=O)c1ccc2nc[nH]c2c1	9.3µM*	·	?	·
CCc1ccc(C(C)NC(=O)/C=C/c2ccc(Br)cc2)cc1 (stereo unspecified)	·	-4%	12%	-18
Cc1sc(NC(=O)c2ccccc2)c(C#N)c1-c1ccccc1	4.1µM*	?	104%	-15
COc1ccc(S(=O)(=O)c2cn(Cc3ccccc3)c3cc(N4CCCC4)c(F)cc3c2=O)cc1	·	·	·	8
Cc1cccc(N2CCn3c2nc2c3c(=O)n(C/C=C/c3ccccc3)c(=O)n2C)c1	·	·	·	-30
O=C1CCN(Cc2nnnn2CC2CCCO2)c2ccccc2N1 (stereo unspecified)	15µM*	-1%	20%	·
C/C(=N\Nc1ccc(S(=O)(=O)Nc2ccccc2)cc1[N+](=O)[O-])c1ccncc1	?	·	10µM*	28
Cc1ccccc1C(=O)N1Cc2cnnn2-c2ccccc2C1C#N (stereo unspecified)	·	-14%[8.37 µM]	·	-22
Cc1ccccc1NC(=O)c1c(C)nc(SCC(=O)OCc2ccccc2)c(C#N)c1-c1ccc(F)cc1	?	?	13µM*	-23
Cn1c(CN2CCN(C(=O)c3ccc(F)cc3)CC2)nc2cc([N+](=O)[O-])ccc21	13µM*	-22%	?	2
COC(=O)C(NC(=O)CNS(=O)(=O)c1ccc(Br)cc1)c1ccccc1 (stereo unspecified)	15%	-21%	10µM*	-1
Cc1ccc(C2c3cccn3CCN2S(=O)(=O)c2ccc([N+](=O)[O-])cc2)cc1 (stereo unspecified)	·	·	·	-17
Cc1ccc(C(=O)O/N=C/c2c(N3CCOCC3)n(C)c3ccccc23)cc1	3.3µM*	6.3µM*	?	-100*
COC1(C(F)(F)F)NC(=O)N(c2ccc(F)cc2)C1=O (stereo unspecified)	·	·	·	10
Cc1ccc(CN2CCN(C3CCN(C(=O)Nc4ccccc4C(F)(F)F)CC3)C(=O)C2=O)cc1	·	·	·	18
COc1ccccc1C(=O)NC(=O)OCCn1c(C)cnc1[N+](=O)[O-]	9.3µM*	7%	-11%	29
COc1ccc(CNC(=O)[C@@H]2CC=C[C@@H]3CCN(Cc4ccc(Cl)c(Cl)c4)C(=O)[C@@H]32)cc1	·	?	·	-7
Cc1ccc(C(=O)COC(=O)C(C)N2C(=O)C3C4CCC(C4)C3C2=O)cc1C (stereo unspecified)	36%	·	-2%	-7
COCc1ccc(C(=O)N2CCCCC2C(=O)Nc2ccc(-n3nc(C)cc3C)cc2)o1 (stereo unspecified)	12µM*	-3%	-11%	16
CCCCc1c(C)c(C#N)c2nc3ccccc3n2c1Nc1c(C)n(C)n(-c2ccccc2)c1=O	2.1µM*	?	1.9µM*	-90*
COc1ccccc1NC(=S)NCCSc1ccc(Cl)cc1	?	5%	-19%	-5
C[C@@H]1CC[C@H]2[C@@H](C)C(=O)O[C@@H]3O[C@@]4(C)CC[C@@H]1[C@]32OO4	0.0033µM*	-3%	0.0033µM*	·
CCc1cccc(NC(=O)c2c(N3CCCC3=O)c3cc(C)ccc3n2C)c1	·	·	·	-14
CCOC(=O)C(=Cc1ccc(-n2ccnc2)cc1)C(=O)OCC	?	?	13µM*	-86*

Bioassay records as filed in PubChem BioAssay.
